From PubChem BioAssay come the findings set out here.

Active and inactive are the calls of the source. Unless noted, no rule for the calls is given here.

The subject of assay [1] is Wnt5a (protein binding on small-molecule microarray). The experiment in a line: small molecules binding Wnt5a protein – biophysical, small-molecule microarray, 635/667 nm fluorescence, primary screen (AID 1142).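 Also: fluorescence read at 667 nm with signal to noise per printed feature.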 Conditions: 635 nm fluorescence, higher = more signal.
Assay [2] in a line: ATP-based viability of Huh7 replicon cells – cell-based, CellTiter-Glo luminescence, basal, 48 h, cytotoxicity control for HCV replication inhibitor project, primary screen (AID 1143).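 Also: Huh7 hepatoma cells carrying a hepatitis C replication reporter with no stimulus; test concentration not given here.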 Particulars: higher = more signal, called active from +8 up or from −8 down.
A short description of assay [3]: Pseudomonas biofilm growth suppression – PAO1 strain, BacTiter-Glo luminescence, LB-PBS, primary screen (AID 1144). Conditions: P. aeruginosa PAO1 biofilm, 12 h, higher = more signal.
Assay [4] can be described thus: basal CRE-LacZ reporter activity in PC12 – cell-based, unstimulated, primary screen (AID 1145). Conditions: no forskolin, luminescence, 4.5 h, higher = more signal, called active from +8 up or from −8 down.
Assay [5] in a line: forskolin-driven CRE-LacZ activity in PC12 – cell-based, CRE-LacZ reporter, forskolin-stimulated, primary screen (AID 1146).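 Also: PC12 cells with 6xCRE LacZ reporter stimulated by forskolin 10 µM; beta-galactosidase reporter signal reflecting CREB driven transcription.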 Conditions: luminescence, 4.5 h, higher = more signal, called active from +8 up or from −8 down.
Assay [6] concerns the target Streptavidin (Streptomyces avidinii) (UniProt P22629). The experiment in a line: compounds binding control protein streptavidin – biophysical, small-molecule microarray, 635/667 nm fluorescence, artefact control for SMM compound annotation, primary screen (AID 1147).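 Also: signal reflects streptavidin binding to arrayed compounds as a control protein.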 Conditions: higher = more signal.
Assay [7] is described as follows: probe aInhba binding on compound microarray – biochemical, small-molecule microarray, 635/667 nm fluorescence, primary screen (AID 1148).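 Also: score merges 667nm spot fluorescence with signal-to-noise for antibody binding to printed compounds.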 Conditions: higher = more signal.
Assay [8] has as its target Torsin-1A (Homo sapiens) (UniProt O14656). The experiment in a line: TOR1A wild-type binding on microarray – cell lysate, small-molecule microarray, lysate, 635/667 nm, primary screen (AID 1149). Conditions: COS7 hTOR1A-WT lysate, 635 nm fluorescence, higher = more signal.
The target is the same in assay [9]. The experiment in a line: torsin A mutant lysate binding on microarrays – cell lysate, small-molecule microarray, COS7 lysate, 635/667 nm fluorescence, primary screen (AID 1150).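 Also: score pools 667 nm emission and signal to noise measuring lysate protein binding.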 Particulars: COS7 hTOR1A mutant lysate, 635 nm fluorescence, higher = more signal.
Assay [10] deals with Sonic hedgehog protein (Shh). The experiment in a line: Sonic hedgehog microarray binding compounds – biochemical, small-molecule microarray, 635/667 nm fluorescence, primary screen (AID 1151).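 Also: Shh protein binding to compounds spotted on small-molecule microarray slides; score combines spot fluorescence intensity with signal-to-noise across triplicate slides.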 Conditions: 635 nm fluorescence, higher = more signal.

Chain of Torsin-1A (Homo sapiens) (O14656 whole entry, looked up): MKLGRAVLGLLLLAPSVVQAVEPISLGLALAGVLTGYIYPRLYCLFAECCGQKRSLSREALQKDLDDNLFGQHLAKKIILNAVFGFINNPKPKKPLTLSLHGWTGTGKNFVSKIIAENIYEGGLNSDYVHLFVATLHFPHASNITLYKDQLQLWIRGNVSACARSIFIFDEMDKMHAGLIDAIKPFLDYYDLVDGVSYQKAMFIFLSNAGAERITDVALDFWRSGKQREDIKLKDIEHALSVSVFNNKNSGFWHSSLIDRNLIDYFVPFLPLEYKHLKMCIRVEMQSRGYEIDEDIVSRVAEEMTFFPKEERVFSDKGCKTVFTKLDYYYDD
Chain of Streptavidin (Streptomyces avidinii) (P22629 whole entry, looked up): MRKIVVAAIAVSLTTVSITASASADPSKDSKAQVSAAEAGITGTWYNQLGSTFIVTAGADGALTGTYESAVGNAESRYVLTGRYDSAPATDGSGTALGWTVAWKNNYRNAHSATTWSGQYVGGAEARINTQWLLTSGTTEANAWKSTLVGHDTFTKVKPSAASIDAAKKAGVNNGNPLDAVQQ

As for `C#CCN1[C@@H](Cc2ccccc2)C(=O)O[C@H](Cc2ccccc2)[C@@H]1/C=C/C1CC1`, the composite z-score in assay [1] was -0.0041; in assay [6], -0.497; in assay [7], -0.0763; in the assay with Torsin-1A (Homo sapiens) [8], 0.459; in the assay with Torsin-1A (Homo sapiens) [9], 0.84; in [10], 0.482. The z-score in assay [2] was -3.05 (inactive); in assay [3], 1.18 (inactive); in assay [4], 2.12 (inactive); in assay [5], -0.0861 (inactive).
On to `CN(C)CCCC[C@@H]1NC(=O)[C@H]2C[C@@H](C(=O)O)[C@@H](c3ccc(O)cc3)N2C1=O`, for which the composite z-score was 0.938 in assay [1]; 3.44 in assay [6]; 1.98 in assay [7]; 2.77 with Torsin-1A (Homo sapiens) [8]; 3.27 with Torsin-1A (Homo sapiens) [9]; 2.17 in assay [10]. Moreover, the z-score in assay [2] is -2.41 (inactive); in assay [3] it was 0.294 (inactive); in assay [4], 0.419 (inactive); in [5] it was -0.457 (inactive).
For `NC(=O)N1C(=O)C2C(C1=O)C1C=C(CCCO)C2C(c2ccc(CN3CCCC3)cc2)N1Cc1cc2c(cc1Br)OCO2` (stereo not given), the composite z-score is -0.0793 in assay [1]; -0.0077 in [6]; -0.322 in assay [7]; 0.283 in the assay with Torsin-1A (Homo sapiens) [8]; 0.479 with Torsin-1A (Homo sapiens) [9]; 1.13 in assay [10]. The z-score in assay [2] was -1.34 (inactive); in assay [3], -0.607 (inactive); in assay [4], -0.205 (inactive); in [5] it was -0.274 (inactive).
In the case of `COCC(=C=CC[C@H](O)c1ccccc1OCCO)C[C@H](O)COCc1ccccc1`, the composite z-score in assay [1] turned out to be 1.16; in assay [6], 0.259; in assay [7] it was 0.0541; with Torsin-1A (Homo sapiens) [8] it was 1.29; with Torsin-1A (Homo sapiens) [9] it was 1.13; in assay [10], 1.73. Further, the z-score in assay [2] is -0.729 (inactive); in [3], 1.27 (inactive); in assay [4], 5.1 (inactive); in assay [5] it was 0.497 (inactive).
Consider `O=C1O[C@H](c2ccccc2)[C@H](c2ccccc2)N2[C@H]1[C@@H](C(=O)O)[C@]1(C(=O)Nc3ccc(C#CCCO)cc31)[C@H]2c1ccc(OCCO)cc1`, for which the composite z-score in assay [1] came out at 0.48; in assay [6], 0.468; in assay [7], 0.0082; with Torsin-1A (Homo sapiens) [8], 0.865; with Torsin-1A (Homo sapiens) [9], 1.08; in [10] it was 0.314. Moreover, the z-score in assay [2] was -0.33 (inactive); in assay [3] it was 0.982 (inactive); in [4], 1.17 (inactive); in assay [5], 0.147 (inactive).
Consider `C=CCC(OC(C)=O)[C@@H]1[C@@H](N(Cc2cc3ccccc3o2)C(=O)Cc2ccc(OC)cc2)c2cc(OCCCO)ccc2N1C(=O)c1ccc2ccccc2n1` (stereo not given in full), for which the composite z-score in assay [1] was -0.124; in [6], 0.229; in assay [7], -0.0103; with Torsin-1A (Homo sapiens) [8] it was 0.135; with Torsin-1A (Homo sapiens) [9] it was -0.136; in assay [10] it was 0.0685. Further, the z-score is -1.03 (inactive) in [2], 0.267 (inactive) in assay [3], 4.52 (inactive) in [4] and -0.24 (inactive) in [5].
Regarding `O=C1O[C@H](c2ccccc2)[C@H](c2ccccc2)N2[C@H]1[C@@H](C(=O)N1CCN(c3ncccn3)CC1)[C@]1(C(=O)Nc3ccc(C#CCCO)cc31)[C@H]2c1ccc(O)cc1`, the composite z-score is 0.313 in [1]; 1.05 in assay [6]; 0.0111 in assay [7]; 0.161 with Torsin-1A (Homo sapiens) [8]; 0.0065 with Torsin-1A (Homo sapiens) [9]; 0.429 in [10]. In addition, the z-score was -0.522 (inactive) in assay [2], -0.218 (inactive) in assay [3], 0.0653 (inactive) in assay [4] and 0.253 (inactive) in assay [5].
On to `COCCOC(=O)N1C(=O)[C@@]2(c3ccccc31)[C@H](c1ccc(O)cc1)N1[C@H](c3ccccc3)[C@H](c3ccccc3)OC(=O)[C@H]1[C@@H]2C(=O)N1CCCCCCC1`, for which the composite z-score was 1.08 in [1]; 3.03 in [6]; 2.08 in assay [7]; 1.32 in the assay with Torsin-1A (Homo sapiens) [8]; 2.13 with Torsin-1A (Homo sapiens) [9]; 1.96 in assay [10]. Also, the z-score in assay [2] is -2.61 (inactive); in assay [3] it was -1.17 (inactive); in assay [4] it was 0.0816 (inactive); in [5], -0.0911 (inactive).
As to `COc1ccc([Si](C)(C)[C@H]2[C@H](CCO)O[C@@]3(C(=O)N(Cc4cccc(N(C=O)c5ccccc5)c4)c4ccccc43)[C@@H]2C)cc1`, the composite z-score was 0.313 in assay [1]; 1.21 in assay [6]; -0.018 in assay [7]; 0.939 with Torsin-1A (Homo sapiens) [8]; 1.01 in the assay with Torsin-1A (Homo sapiens) [9]; 1.78 in assay [10]. Also, the z-score in assay [2] was -6.26 (inactive); in assay [3], -0.914 (inactive); in [4], -0.417 (inactive); in [5], -1.56 (inactive).
Take `COc1ccc(C#Cc2ccc3c(c2)[C@]2(C(=O)N3)[C@H](C(=O)O)[C@H]3C(=O)O[C@H](c4ccccc4)[C@H](c4ccccc4)N3[C@@H]2c2ccccc2OCCO)cc1`: the composite z-score in assay [1] was 0.119; in assay [6] it was 0.904; in assay [7] it was -0.413; with Torsin-1A (Homo sapiens) [8], 0.65; with Torsin-1A (Homo sapiens) [9], 0.643; in assay [10] it was 1.63. For the same molecule, the z-score in [2] was -5.87 (inactive); in assay [3], -1.75 (inactive); in assay [4], 1.43 (inactive); in assay [5] it was 4.81 (inactive).
For `C=CCNC(=O)[C@@H]1[C@H]2C(=O)O[C@H](c3ccccc3)[C@H](c3ccccc3)N2[C@H](c2ccc(OCCO)cc2)[C@@]12C(=O)Nc1ccc(C#CC3(O)CCCCCC3)cc12`, the composite z-score in assay [1] was found to be 0.407; in assay [6], 0.981; in assay [7], 0.0082; with Torsin-1A (Homo sapiens) [8], 0.507; with Torsin-1A (Homo sapiens) [9], 0.827; in assay [10], 0.938. Besides, the z-score in [2] is -5.36 (inactive); in [3], -1.17 (inactive); in [4] it was 0.155 (inactive); in assay [5], 0.856 (inactive).
For the molecule `O=C1C[C@]2(c3ccc([N+](=O)[O-])cc3)C(=O)N(C3CC3)c3cc(CO)ccc3[C@H]2N1C1CCCCC1`, the composite z-score was -0.0069 in assay [1]; 0.358 in assay [6]; -0.159 in [7]; -0.145 with Torsin-1A (Homo sapiens) [8]; -0.192 with Torsin-1A (Homo sapiens) [9]; 0.147 in [10]. For the same molecule, the z-score in assay [2] is 1.09 (inactive); in [3] it was -0.21 (inactive); in assay [4] it was 0.802 (inactive); in [5], 0.634 (inactive).
